The list is not random: actives were taken first. Their share in the collection is about 0.69%.
TCR activator – T cell receptor activation | primary human leukocytes, anti-CD3, IL-2 HTRF, 48 h | Potency, µM (highest dose often 9.22 µM), for the others: top-dose activation of IL-2 secretion, hits mostly activators | 330,000 tested, under 10 active; also: % of control where 0% means no effect
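Primary human leukocytes were stimulated with a-CD3 beads plus compounds for 48 hr without co-stimulation; secreted IL-2 was quantified by HTRF using a-IL-2-K (europium cryptate) and a-IL-2-d2, excited at 320nm with acceptor emission read at 665nm.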
A-T KAP1 phos – potential ataxia-telangiectasia treatments restoring KAP-1 phosphorylation | F2112 A-T fibroblasts, KAP-1 phosphorylation AlphaLISA; neocarzinostatin DNA damage 30 min before lysis | Potency, µM (titrated, usually from 57.5 µM), for inactives: at the top dose activation, usual class: activators | 0.19% of 320,000 active | AID 485349; also: potency is read from the fitted curve at half-maximal effect; % of control where 0% means no effect; nearly all actives have a fitted effect of over 45% in size
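ATM-like activity read as KAP-1 phosphorylation via AlphaLISA donor/acceptor antibody pairs after lysis and 6 hr at 25C. Cells were ATM-null patient fibroblasts (F2112, hTERT), dosed 60 min, then exposed to the DSB inducer NCS for 30 min.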
Tb PFK block – inhibitors of T. brucei phosphofructokinase | T. brucei PFK, ADP-Glo luminescence | Potency, µM (titrated, usually from 57.5 µM), for inactives: at the highest dose activity, negative = inhibition, usual class: inhibitors | 0.17% of 330,000 active | AID 485367;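 also: potency is read from the fitted curve at half-maximal effect; 0% = uninhibited 1x PFK enzyme wells and -100% = no-enzyme wells; nearly all actives have a fitted effect of over 60% in size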
Target sequence (O15648 whole entry, looked up): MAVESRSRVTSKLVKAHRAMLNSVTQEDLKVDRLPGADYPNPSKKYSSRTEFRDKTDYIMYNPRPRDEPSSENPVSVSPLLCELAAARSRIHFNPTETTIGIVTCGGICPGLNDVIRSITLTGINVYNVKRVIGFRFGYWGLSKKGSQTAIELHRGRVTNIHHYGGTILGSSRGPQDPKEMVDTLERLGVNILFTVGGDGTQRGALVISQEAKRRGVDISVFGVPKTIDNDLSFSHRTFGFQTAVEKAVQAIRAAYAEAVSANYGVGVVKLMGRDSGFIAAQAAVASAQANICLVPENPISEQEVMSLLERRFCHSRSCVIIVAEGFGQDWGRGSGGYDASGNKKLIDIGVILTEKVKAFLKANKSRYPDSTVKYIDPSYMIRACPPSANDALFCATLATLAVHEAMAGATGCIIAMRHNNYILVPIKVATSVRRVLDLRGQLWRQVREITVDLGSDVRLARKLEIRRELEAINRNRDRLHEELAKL
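PFK 1.25 nM, F6P 0.5 mM, ATP 0.1 mM, 0.1 M TEA pH 8.0, 5 mM MgCl2, 0.01% Tween20, 0.1% BSA; 45 min RT. ADP-Glo readout. qHTS titration up to 57 uM; curves fitted, compounds curve-classed.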
PKM2 activator – PKM2 (human) enzyme activation; purified PKM2, Kinase-Glo ATP luminescence, activation; response scale: 0% is enzyme alone, no compound; Potency, µM (titrated, usually from 57.5 µM), without a hit: top-dose activation, hits mostly activators; 0.34% of 260,000 active; also: potency is read from the fitted curve at half-maximal effect; % is scaled to controls: 0 for no effect and ±100 for the full control effect; nearly all actives have a fitted effect of over 55% in size
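ATP formation by purified human PK-M2, quantified via coupled luciferase luminescence after 1 h at room temperature with 0.1 mM ADP and 0.5 mM PEP final.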
a7 integrin act – integrin-mediated muscular dystrophy alleviation activation; alpha7betagal myoblasts, beta-gal FDG fluorescence, 48 h; Potency, µM (series often up to 38.3 µM), for inactives: at the highest dose activation, usual class: activators; 0.064% of 350,000 active;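 also: potency is read from the fitted curve at half-maximal effect; 100% = response of the positive control SU9516; nearly all actives have a fitted effect of over 60% in size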
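Alpha7betagal+/- myoblasts (passage 13) were plated 16-24 hr, then exposed to compounds (1:260 dilution of DMSO stock) for 48 hours at 37C. After MPER lysis, β-galactosidase reporter activity was read as FDG fluorescence (ex 480/em 540) after 30 minutes.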
IL2 activator – activators of IL-2. IL-2 activation reporter assay, cell-based qHTS; stimulated with anti-CD3/CD4/CD28 beads; in transgenic mouse T cells. activation, % (series mostly up to about 46 µM). 0.065% of 360,000 active. AID 652025; in the data active = activation above about 50%; inconclusive = mostly about 30% to 49%; also: 0% is about no effect
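Quantitative HTS in unstimulated transgenic mouse T cells, with memory T cells as non-tolerant control and PMA/ionomycin as tolerance-bypass control. Compound pretreatment lasted 60 minutes before 18 h bead stimulation; EGFP/DsRed fluorescence read.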
The depositor's hits bear a star; ? = inconclusive; . = no result shown; [ ] = dose if it differs, or a comment. Unless noted, calls follow the shape of the dose curve; as a rule, active = well fitted curve in the direction sought with a large enough effect; inconclusive = small, poorly fitted or top-dose-only effect, or another doubt; inactive = no such curve, though single readings can be large; an effect the other way counts as inactive or inconclusive.

SMILES	TCR activator	A-T KAP1 phos	Tb PFK block	PKM2 activator	a7 integrin act	IL2 activator
CCOC(=O)Cn1c(=O)c(-c2cc(Br)ccc2N)nc2ccccc21	0.7%	-7.9%	1.9%	2.2%	-52.6%	151.8*
N#Cc1ccc2c(c1)C[C@]1(CCCCN3C(=O)c4ccccc4C3=O)Oc3c(c(=O)oc4ccc(F)cc34)C2O1	.	-1.7%[11.5 µM]	3.4%[11.5 µM]	-0.2%[11.5 µM]	.	.
COc1cccc(-c2ccc3ncnc(NCc4cccc(F)c4)c3c2)c1	.	-11.0%	0.5%	.	.	.
CC(=O)Oc1ccc(C2=NN(c3ccccc3)C(c3ccccc3)C2)cc1 (configuration not stated)	-4.7%	35.5µM*	1.8%	.	-1.1%	1.2
O=C(Nc1ccc(Cl)cc1)Nc1nc(-c2sccc2Br)cs1	2.9%	11.6%	0.3%	1.1%	-27.3%	-5.1
Oc1ccc(Nc2ccnc3cc(Cl)ccc23)cc1	-1.9%	39.8µM*	-3.4%	-7.3%	-8.2%	-0.1
C[C@H]1Cc2c(-c3ccccc3)nc3c(c2CO1)CN(C(=O)NCCc1c[nH]c2ccccc12)CC3	.	.	.	-4.8%[11.5 µM]	.	.
CCCCc1cc2c(cn1)=C(OC(=O)CCC(=O)OC)C(C)(OC(=O)CC)C(=O)C=2 (configuration not stated)	.	.	.	-2.1%[11.5 µM]	.	.
Cc1nc(COC(=O)c2ccc(S(=O)(=O)N3CCCC3)cc2)cs1	1.7%	.	0.6%	28.2µM*	-13.5%	-0.9
COC(=O)Cn1c(C(=O)N(C)C)cc2c1C[C@H]1CN(C(=O)c3ccccc3)[C@@](Cc3ccc(OC)cc3)(C(=O)OC)[C@@H]21	.	.	.	0.2%	.	.
Nc1ccc(S(=O)(=O)c2cccc(N)c2)cc1	.	0.7%	-1.1%	26.2%	16.7%	0.4
C=CCN1C(=O)/C(=C/C(=O)OC)S/C1=N\NC(=O)c1ccccc1	1.7%	10µM*	-0.1%	22.3%	-16.2%	-1.8
O=C(Nc1ccc(Cl)cc1)Nc1nc(-c2ccccc2O)cs1	-0.9%	39.8µM*	5.6%	-1.5%	-38.8%	-0.7
N=c1c(C(=O)NCc2ccc3c(c2)OCO3)cc2c(=O)n3ccccc3nc2n1Cc1cccnc1	1.4%	-4.5%	-4.6%	?	0.0%	-3.1
O=[N+]([O-])c1cc(Cl)cc(/C=N\Nc2ccccn2)c1O	2.7%	2.9%	-4.4%	-5.0%	-7.7%	-3.2
CCOC(=O)C1CSC(Cc2ccc(OCc3ccc([N+](=O)[O-])cc3)cc2)N1 (configuration not stated)	.	.	.	2.1%	.	.
COc1ccc(S(=O)(=O)NCc2c(-c3ccccc3)noc2C)c(OC)c1	-8.3%	0.9%	4.4%	28.2µM*	13.5%	0.3
CCN1C(=O)S/C(=C\c2ccc(N3CCOCC3)cc2C)C1=O	-0.8%	-3.2%	1.6%	-0.5%	2.3%	-1.6
COc1cc(OC)c(OC)cc1/C=C1/Cc2ccccc2C1=O	1.7%	-13.3%	7.7%	.	-20.6%	126.2*
N#C/C(=C\Nc1ccc(Cl)cn1)S(=O)(=O)c1ccccn1	8.2%	-1.4%	0.6%	10µM*	4.5%	0.5
OCc1cn(Cc2ccc(O)c3ncccc23)cn1	.	-6.2%	-2.3%	.	.	.
CC(C)(C)OC(=O)N[C@H](C(=O)OC(C)(C)C)c1ccccc1	2.4%	-1.6%	-2.9%	.	-4.7%	0.7
CNC(=S)N(CCO)Cc1cc2cc3c(cc2[nH]c1=O)OCCO3	2.2%	2.82µM*	18.9%	.	-11.0%	-0.2
CCN(CC)CCCNc1ccc2ncn3c4ccc(O)cc4c(=O)c1c23	0.9%	.	.	.	-20.6%	123.5*
Cn1c(Cn2cnc(Cl)c2Cl)nc2ccccc21	-6.1%	2.7%	5.2%	25.1µM*	-15.8%	-0.8
SMILES	TCR activator	A-T KAP1 phos	Tb PFK block	PKM2 activator	a7 integrin act	IL2 activator
CCc1nc(NCCc2ccccn2)c2nnn(Cc3ccccc3F)c2n1	8.4%	-3.3%	-3.3%	25.1µM*	4.8%	-0.2
Cc1cc(C)c(C#N)c(SCC(=O)Nc2nonc2N)n1	2.0%	11.1%	-18.3%	14.1µM*	-23.4%	-1.2
Cc1cc2nc(/C=C/c3nc4cc(C)c(C)cc4[nH]3)[nH]c2cc1C	8.6%	22.4µM*	1.9%	-5.4%	-1.1%	3.0
Cc1cc(N2CCN(S(=O)(=O)c3ccc(Br)cc3)CC2)n2ncnc2n1	1.2%	1.3%	4.1%	3.5%	-7.6%	-0.2
Cc1ccc(/C=C/C(=O)Nc2sc(C)c(C)c2C(=O)OC(C)C)o1	-5.9%	-0.8%	-2.2%	15.8µM*	7.1%	-0.2
Cc1nc(NC2CCCCC2)c2nc(-c3ccccc3)n(CCN3CCCCC3)c2n1	.	.	.	-2.0%	.	.
CCn1c(=O)n(CC)c2cc(S(=O)(=O)Nc3ccccc3C)c(C)cc21	.	7.5%	-3.9%	?	30.2%	-0.2
O=c1cc(-c2ccccc2)oc2cccc(O)c12	-8.3%	.	.	.	-3.7%	-0.3
OCCN(CCO)c1nc(N2CCCCC2)c2nc(N(CCO)CCO)nc(N3CCCCC3)c2n1	-4.1%	31.6µM*	-10.8%	-4.8%	.	0.8
O=C(/C=C/c1ccco1)NCC1COc2ccccc2O1 (configuration not stated)	3.7%	25.1µM*	0.0%	1.3%	-9.6%	7.2
COc1ccc(CNC(=O)C(C#N)c2nc3ccccc3nc2N2CCCC2)cc1 (configuration not stated)	-50.2%	-3.5%	-10.0%	-2.1%	-6.4%	121.9*
CN(C)/C(CN1CCOCC1)=C1\N=C(c2ccccc2)OC1=O	.	-8.4%	0.4%	-8.1%	-9.0%	4.9
Cc1ccc(N/C=C(\C#N)S(=O)(=O)c2ccccc2)cc1	-6.3%	3.6%	0.6%	20.7%	3.3%	-1.4
Cc1ccc(S(=O)(=O)N2CCc3nc(-c4ccccc4)c4c(c3C2)CO[C@@H](C)C4)cc1	.	.	.	-0.4%[11.5 µM]	.	.
CCCn1c(C)nc2c(NCCCN(CC)CC)nc(C)nc21	.	.	.	-4.7%	.	.
COc1ccc2nc(C)cc(Nc3ccc(C)cc3)c2c1	1.3%	-3.3%	-1.1%	?	-6.7%	-2.1
CCC1=C2CC[C@H]3C(=O)N(CC(=O)OC)C(=O)[C@H]3[C@H]2[C@@]2(C)C(=O)N(Cc3ccccc3)C(=O)N2C1=O	.	.	.	-11.4%	.	.
COc1ccc(C2c3c(ncn(CCCO)c3=N)Oc3ccc4ccccc4c32)cc1OC (configuration not stated)	2.9%	5.3%	-1.8%	-4.2%	-64.6%	-4.8
